According to PubChem BioAssay:
“And” between values parts separate entries of the source, which are not always exact repeats. Identical values can stand only once. Unmarked numbers belong to inactive results. How the calls were made is not given here.

System: Aerobactin synthetase IucA (Klebsiella pneumoniae hvKP1)
Assay: Biochemical IucA enzyme inhibition primary screen of the Spectrum library (AID 1346200);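 further: 100% = wells without compound and 0% = wells lacking enzyme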
Details: malachite green pyrophosphate, A620, at 8 µM, hits give low values

SMILES	activity remaining
O=C(/C=C/c1ccccc1)O[C@H]1C[C@@H](O)[C@]2(O)C=CO[C@@H](O[C@@H]3O[C@H](CO)[C@@H](O)[C@H](O)[C@H]3O)[C@H]12	108%
O=c1cccc2ccc(O)c(O)c2c1O	86.6%
C[C@@H]1O[C@@H](OC[C@H]2OC(Oc3c(-c4ccc(OCCO)c(OCCO)c4)oc4cc(OCCO)cc(O)c4c3=O)[C@H](O)[C@@H](O)[C@@H]2O)[C@H](O)[C@H](O)[C@H]1O (some centres undefined)	121%
C[C@H]1[C@H]2CCC3C4CC=C5C[C@@H](N(C)C)CC[C@]5(C)C4CC[C@@]32CN1C (some centres undefined)	119%
CC(=O)NO	103%
COc1cc(O)c2c(=O)c(O)c(-c3ccc(O)c(O)c3)oc2c1	103%
COc1ccc2c(c1)c(CC(=O)OCC(=O)O)c(C)n2C(=O)c1ccc(Cl)cc1	92.7%
CC(=O)/C=C\[C@@H]1[C@@]2(C)CCCC(C)(C)C2CC[C@@]1(C)O (some centres undefined)	95.5%
COc1c(O)cc2oc3cc(O)c(CC=C(C)C)c(O)c3c(=O)c2c1CC=C(C)C	93%
CCn1cc(C(=O)O)c(=O)c2cnc(N3CCNCC3)nc21	101%
COc1ccc(/C=C/C(=O)O)cc1OC	110% and 92.7%
CC(C(=O)O)c1cccc(Oc2ccccc2)c1 (centres undefined)	118%
CO/N=C(/C(=O)N[C@@H]1C(=O)N2C(C(=O)O)=C(COC(C)=O)CS[C@H]12)c1csc(N)n1	117%
CC(=O)C1CC[C@H]2C3CC[C@H]4C[C@H](O)CC[C@]4(C)C3CC[C@]12C (some centres undefined)	93.6%
C[C@]12CCC3c4ccc(O)cc4CCC3C1C[C@@H](O)[C@@H]2O (some centres undefined)	99.6%
O=C(O[C@@H]1Cc2c(O)cc(O)cc2O[C@@H]1c1ccc(O)c(O)c1)c1cc(O)c(O)c(O)c1	107%
CCN(CC)C(=O)N1CCN(C)CC1	118%
COC1=CC(C)[C@@H]2C[C@H]3OC(=O)C[C@H]4C(C)=C(OC)C(=O)C([C@@]34C)[C@@]2(C)C1=O (some centres undefined)	97.8%
CCCCCC(C)N (centres undefined)	111%
COc1c(N2CCNC(C)C2)c(F)cc2c(=O)c(C(=O)O)cn(C3CC3)c12 (centres undefined)	123%
Nc1ccc(S(N)(=O)=O)cc1	116%
CNCC[C@@H](Oc1ccccc1)c1ccccc1	111%
CC(Cc1cccc(C(F)(F)F)c1)NCCOC(=O)c1ccccc1 (centres undefined)	98.2%
CC(=O)Oc1cccc2c1C(=O)c1c(OC(C)=O)cc(C(=O)O)cc1C2=O	102%
CC(=O)O[C@H]1CC[C@@]2(C)C(C[C@@H](OC(C)=O)[C@]3(C)C2CC[C@@]2(C)[C@H](c4ccoc4)OC(=O)[C@H]4O[C@]423)C1(C)C (some centres undefined)	82.9%
C[C@H](CCC(=O)O)[C@H]1CCC2C3C(=O)CC4CC(=O)CC[C@]4(C)C3CC(=O)[C@@]21C (some centres undefined)	122%
COc1cc(C(=O)O[C@H]2CC[C@@]3(C)[C@@H]4CC[C@H]5[C@]6(O)C[C@H](O)[C@@]7(O)[C@@H](CN8C[C@@H](C)CC[C@H]8[C@@]7(C)O)[C@]6(O)C[C@@]53OC24O)cc(OC)c1OC	123%
CCn1cc(C(=O)O)c(=O)c2cc(F)c(N3CCN(C)CC3)cc21	109%
C[C@]12C=CC(=O)C=C1CCC1C2C(=O)C[C@@]2(C)C1CC[C@]2(O)C(=O)CO (some centres undefined)	101%
